Reference: PubChem BioAssay (Tox21)
Results filed as inconclusive are left out. The source made the active and inactive calls. Calls follow the shape of the dose curve; as a rule, active = well fitted curve in the direction sought with a large enough effect in the repeat runs; inconclusive = weak or mixed curves; inactive = no such curve, though single readings can be large; an effect the other way counts as inactive or inconclusive.

Columns and labels:
[1] = qHTS RealTime-Glo MT Cell Viability Assay in HepG2 cells - 24 hour (AID 1224867); also: nearly all actives have a fitted effect of over 50% in size
How it was run: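 Real-time, nonlytic viability: 600 HepG2 cells/well mixed with NanoLuc enzyme plus prosubstrate; 5 h settle, compound (DMSO) added by pintool; luminescence monitored over 40 h at 37 C.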

[2] = qHTS RealTime-Glo MT Cell Viability Assay in HEK293 cells - 32 hour (AID 1224868); also: nearly all actives have a fitted effect of over 50% in size; also: potency is read from the fitted curve at half-maximal effect; as to activity change, negative = cytotoxic: top concentration of the series differs between compounds
How it was run: (§1)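 Cells + reagent dispensed (600 cells/well, HEK293) → 5 h at 37 C/5% CO2 → 23 nL compound in DMSO pinned → 40 h at 37 C → luminescence read at 0, 8, 16, 24, 32, 40 h.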

[3] = A CellTox Green Cytotoxicity Assay to monitor cytotoxicity in HEK293 cells - 0 hour (AID 1224869); also: nearly all actives have a fitted effect of over 50% in size
How it was run: (§2)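 Dead-cell fluorescence measured kinetically: asymmetric cyanine dye, HEK293, 600 cells/well, 5 h settle, 23 nL cpd/DMSO, 37 C, reads 0–40 h every 8 h.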

[4] = qHTS RealTime-Glo MT Cell Viability Assay in HepG2 cells - 40 hour (AID 1224870); also: nearly all actives have a fitted effect of over 50% in size
How it was run: (§3)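 Real-time viability: cells seeded at 600 per well together with NanoLuc and cell-permeant prosubstrate, compounds added after 5 h incubation. Luminescence tracked at 0, 8, 16, 24, 32 and 40 h of exposure.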

[5] = A CellTox Green Cytotoxicity Assay to monitor cytotoxicity in HEK293 cells - 40 hour (AID 1224871); also: nearly all actives have a fitted effect of over 45% in size
How it was run: as §2

[6] = qHTS RealTime-Glo MT Cell Viability Assay in HEK293 cells - 16 hour (AID 1224872); also: nearly all actives have a fitted effect of over 50% in size; also: potency is read from the fitted curve at half-maximal effect; as to activity change, negative = cytotoxicity: top concentration of the series differs between compounds
How it was run: as §1

[7] = qHTS RealTime-Glo MT Cell Viability Assay in HepG2 cells - 8 hour (AID 1224873); also: nearly all actives have a fitted effect of over 55% in size
How it was run: as §3

[8] = qHTS RealTime-Glo MT Cell Viability Assay in HEK293 cells - 40 hour (AID 1224874); settings: RealTime-Glo luminescence; max response: stronger effect = lower value; also: nearly all actives have a fitted effect of over 50% in size; also: potency is read from the fitted curve at half-maximal effect
How it was run: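 600 HEK293 cells per well, dispensed already mixed with RealTime-Glo MT reagents. Compound dosing came 5 h later. The same wells were read for luminescence at 0, 8, 16, 24, 32 and 40 h of exposure at 37 C.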

[9] = A CellTox Green Cytotoxicity Assay to monitor cytotoxicity in HEK293 cells - 24 hour (AID 1224875); also: series mostly up to about 77 µM; nearly all actives have a fitted effect of over 45% in size
How it was run: as §2
% is scaled to controls: 0 for no effect and ±100 for the full control effect.

Cc1cc(C)c(C(=O)O)c(C)c1
inactive: outcome [1] | Potency [2] | Potency [3] | outcome [4] | Potency [5] | Potency [6] | outcome [7] | max response [8] 1.4% | Potency [9]

Cc1cc(-c2ccccc2)nnc1NCCN1CCOCC1
inactive: outcome [1] | Potency [2] | Potency [3] | outcome [4] | Potency [5] | Potency [6] | outcome [7] | max response [8] -1.81% | Potency [9]

CC(=O)O[Si](C)(OC(C)=O)OC(C)=O
inactive: outcome [1] | Potency [2] | Potency [3] | outcome [4] | Potency [5] | Potency [6] | outcome [7] | max response [8] 7.61%

COC(=O)c1cccc(Cl)c1
inactive: outcome [1] | Potency [2] | Potency [3] | outcome [4] | Potency [5] | Potency [6] | outcome [7] | max response [8] 11%

CCCCCCCCCCCCCCCCCC#N
inactive: outcome [1] | Potency [2] | Potency [3] | outcome [4] | Potency [5] | Potency [6] | outcome [7] | max response [8] -5.42% | Potency [9]

CC(CO)(CO)CO
inactive: outcome [1] | Potency [2] | Potency [3] | outcome [4] | Potency [5] | Potency [6] | outcome [7] | max response [8] 2.55% | Potency [9]

COc1c2occc2c(OC)c2c(=O)cc(C)oc12
inactive: outcome [1] | Potency [3] | outcome [4] | Potency [5] | outcome [7] | Potency [9]
active: Potency [2] 9.52 µM | Potency [6] 9.52 µM | Potency [8] 9.52 µM

CCO[Si](CC)(OCC)OCC
inactive: outcome [1] | Potency [2] | Potency [3] | outcome [4] | Potency [5] | Potency [6] | outcome [7] | max response [8] -9.96% | Potency [9]

CC(C)OC(=O)OCOP(=O)(CO[C@H](C)Cn1cnc2c(N)ncnc21)OCOC(=O)OC(C)C
inactive: outcome [1] | Potency [2] | Potency [3] | outcome [4] | Potency [5] | Potency [6] | outcome [7] | max response [8] 2.48% | Potency [9]

CC1(C)Cc2cccc(N)c2O1
inactive: outcome [1] | Potency [2] | Potency [3] | outcome [4] | Potency [5] | Potency [6] | outcome [7] | max response [8] 1.5% | Potency [9]

C=CCCCCCCCC
inactive: outcome [1] | Potency [2] | Potency [3] | outcome [4] | Potency [5] | Potency [6] | outcome [7] | max response [8] 1.11% | Potency [9]

CCCCCCC1(C)CCC(=O)O1 (stereo not drawn)
inactive: outcome [1] | Potency [2] | Potency [3] | outcome [4] | Potency [5] | Potency [6] | outcome [7] | max response [8] 3.32% | Potency [9]

CC(Oc1cc(Cl)ccc1Cl)C(=O)O (stereo not drawn)
inactive: outcome [1] | Potency [2] | Potency [3] | outcome [4] | Potency [5] | Potency [6] | outcome [7] | max response [8] -5.27% | Potency [9]

O/N=C/C=N/O
inactive: outcome [1] | Potency [2] | Potency [3] | outcome [4] | Potency [5] | Potency [6] | outcome [7] | max response [8] 0.715% | Potency [9]

COC(=O)CCCCC(=O)O
inactive: outcome [1] | Potency [2] | Potency [3] | outcome [4] | Potency [5] | Potency [6] | outcome [7] | max response [8] 8.26% | Potency [9]

O=C1CCCCO1
inactive: outcome [1] | Potency [2] | Potency [3] | outcome [4] | Potency [5] | Potency [6] | outcome [7] | max response [8] 1.35% | Potency [9]

C/C=C(\C)C(C)=O
inactive: outcome [1] | Potency [2] | Potency [3] | outcome [4] | Potency [5] | Potency [6] | outcome [7] | max response [8] 0.603% | Potency [9]

CCC/C=C(\C=O)CC
inactive: outcome [1] | Potency [2] | Potency [3] | outcome [4] | Potency [5] | Potency [6] | outcome [7] | max response [8] -24.3% | Potency [9]

CCCCOCC(C)O (stereo not drawn)
inactive: outcome [1] | Potency [2] | Potency [3] | outcome [4] | Potency [5] | Potency [6] | outcome [7] | max response [8] 10.5% | Potency [9]

CC1(C)[C@H]2CC[C@](C)(C2)[C@H]1O
inactive: outcome [1] | Potency [2] | Potency [3] | outcome [4] | Potency [5] | Potency [6] | outcome [7] | max response [8] -1.99% | Potency [9]

CCN1CCCC1CN (stereo not drawn)
inactive: outcome [1] | Potency [2] | Potency [3] | outcome [4] | Potency [5] | Potency [6] | outcome [7] | max response [8] 9.62% | Potency [9]

OC1OCCOC1O (stereo not drawn)
inactive: outcome [1] | Potency [2] | Potency [3] | outcome [4] | Potency [5] | Potency [6] | outcome [7] | max response [8] 9.9% | Potency [9]

CCCC(CC)c1ccccc1 (stereo not drawn)
inactive: outcome [1] | Potency [2] | Potency [3] | outcome [4] | Potency [5] | Potency [6] | outcome [7] | max response [8] 11.4% | Potency [9]

O=S(=O)(O)c1ccc2c(N=Nc3ccc(S(=O)(=O)O)c4ccccc34)c(O)c(S(=O)(=O)O)cc2c1
inactive: activity change, negative = cytotoxicity [1] -1.89% [at 6.97 µM] | activity change, negative = cytotoxic [2] 7.73% [at 6.97 µM] | cytotoxicity [3] 3.08% [at 6.97 µM] | activity change, negative = cytotoxic [4] -7.38% [at 6.97 µM] | cytotoxicity increase [5] 7.83% [at 6.97 µM] | activity change, negative = cytotoxicity [6] 5.03% [at 6.97 µM] | viability change, negative = cytotoxic [7] 0.329% [at 6.97 µM] | max response [8] 4.14%
